Reference: PubChem BioAssay AID1159580 (chemical genetic matrix, 2015)
Values joined by “and” are separate entries in the source; they are usually repeats but may differ in a detail not shown here. Equal entries are not always repeated. Screen size: about 5,500 compounds; about 2,000 (36%) were called active. Roughly 18% stayed inconclusive and do not appear here. Cut-off read from the data, not from the text of the source: active = normalized growth mostly below about 0.91 (no sharp cut-off); inconclusive = no clear call, values can overlap the other calls; inactive = mostly above about 0.92. Some of the results follow.

Test: chemical genetic growth profiling, strain panel (AID 1159580);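 note: tested at 20 µM; growth read once vehicle control cultures reached saturation at 30 °C; 1 = growth at the plate median or of vehicle wells; lower values mean less growth of the strain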
Settings: S. cerevisiae deletion strains, growth OD

Measured: normalized growth

O=C(O[C@@H]1Cc2c(O)cc(O)cc2O[C@@H]1c1cc(O)c(=O)c2c(O)c(O)cc([C@H]3Oc4cc(O)cc(O)c4C[C@H]3O)c2c1)c1cc(O)c(O)c(O)c1
inactive: locus YBR021W, strain FUR4, stronger effect = lower value 0.918 | locus YBR171W, strain sec66, stronger effect = lower value 0.938 | locus YDL005C, strain med2, stronger effect = lower value 0.949 | locus YDL185W, strain tfp1, stronger effect = lower value 0.992 | locus YDR001C, strain nth1, stronger effect = lower value 0.984 | locus YDR388W, stronger effect = lower value 0.93 | locus YDR392W, strain spt3, stronger effect = lower value 0.84 | locus YEL061C, strain CIN8 (second series), stronger effect = lower value 0.936 | locus YER110C, stronger effect = lower value 1.03 | locus YGL078C, strain dbp3, stronger effect = lower value 1.02 | locus YGL227W, strain vid30, stronger effect = lower value 0.991 | locus YHR030C, strain SLT2, stronger effect = lower value 1.01 | locus YHR079C, strain IRE1 (second series), stronger effect = lower value 0.946 | locus YHR079C, strain IRE1, stronger effect = lower value 1.03 | locus YHR094C, strain hxt1, stronger effect = lower value 1.02 | locus YIL125W, strain kgd1, stronger effect = lower value 1.04 | locus YIR030C, strain dcg1, stronger effect = lower value 0.973 | locus YJL115W, strain asf1, stronger effect = lower value 0.947 | locus YJL168C, strain set2, stronger effect = lower value 0.997
0.185 (active) and 0.996 (inactive): locus YJL095W, strain BCK1, stronger effect = lower value
active: locus YAL021C, strain ccr4, stronger effect = lower value 0.0928 | locus YAL026C, strain drs2, stronger effect = lower value 0.46 | locus YAL030W, strain snc1, stronger effect = lower value 0.715 | locus YBL061C, strain skt5, stronger effect = lower value 0.531 | locus YBR009C, strain hhf1, stronger effect = lower value 0.556 | locus YBR023C, strain chs3, stronger effect = lower value 0.457 | locus YBR229C, strain ROT2, stronger effect = lower value 0.67 | locus YBR231C, strain swc5, stronger effect = lower value 0.427 | locus YBR279W, strain paf1, stronger effect = lower value 0.549 | locus YCL011C, strain gbp2, stronger effect = lower value 0.62 | locus YCL016C, strain dcc1, stronger effect = lower value 0.765 | locus YCL029C, strain bik1, stronger effect = lower value 0.801 | locus YCL061C, strain MRC1, stronger effect = lower value 0.765 | locus YCL069W, strain vba3, stronger effect = lower value 0.797 | locus YCR088W, strain abp1, stronger effect = lower value 0.911 | locus YDL035C, strain GPR1, stronger effect = lower value 0.224 | locus YDL040C, strain nat1, stronger effect = lower value 0.767 | locus YDL074C, strain BRE1, stronger effect = lower value 0.42 | locus YDL101C, strain DUN1, stronger effect = lower value 0.233 | locus YDL134C, strain PPH21, stronger effect = lower value 0.184 | locus YDL192W, strain arf1, stronger effect = lower value 0.828 | locus YDR069C, strain doa4, stronger effect = lower value 0.116 | locus YDR101C, strain arx1, stronger effect = lower value 0.896 | locus YDR137W, strain rgp1, stronger effect = lower value 0.497 | locus YDR150W, strain NUM1, stronger effect = lower value 0.829 | locus YDR159W, strain sac3, stronger effect = lower value 0.838 | locus YDR162C, strain NBP2, stronger effect = lower value 0.144 | locus YDR195W, strain ref2 0.814 | locus YDR297W, strain sur2, stronger effect = lower value 0.599 | locus YDR318W, strain mcm21, stronger effect = lower value 0.877 | locus YDR334W, strain swr1, stronger effect = lower value 0.571 | locus YDR335W, strain msn5, stronger effect = lower value 0.638 | locus YDR502C, strain sam2, stronger effect = lower value 0.69 | locus YEL003W, strain gim4, stronger effect = lower value 0.659 | locus YEL037C, strain rad23, stronger effect = lower value 0.709 | locus YER015W, strain faa2, stronger effect = lower value 0.292 | locus YER016W, strain bim1, stronger effect = lower value 0.859 | locus YER111C, strain swi4, stronger effect = lower value 0.694 | locus YER155C, strain BEM2 (second series), stronger effect = lower value 0.849 | locus YER155C, strain BEM2, stronger effect = lower value 0.887 | locus YER167W, strain BCK2, stronger effect = lower value 0.78 | locus YFR010W, strain ubp6, stronger effect = lower value 0.63 | locus YGL086W, strain mad1, stronger effect = lower value 0.669 | locus YGL167C, strain pmr1, stronger effect = lower value 0.422 | locus YGL173C, strain kem1, stronger effect = lower value 0.277 | locus YGL240W, strain doc1, stronger effect = lower value 0.81 | locus YGL248W, strain PDE1, stronger effect = lower value 0.474 | locus YGL253W, strain hxk2, stronger effect = lower value 0.588 | locus YGR135W, strain pre9, stronger effect = lower value 0.789 | locus YGR252W, strain gcn5, stronger effect = lower value 0.75 | locus YHR013C, strain ard1, stronger effect = lower value 0.329 | locus YHR027C, strain rpn1, stronger effect = lower value 0.191 | locus YHR129C, strain ARP1, stronger effect = lower value 0.565 | locus YHR142W, strain chs7, stronger effect = lower value 0.532 | locus YHR200W, strain rpn10, stronger effect = lower value 0.845 | locus YIL066C, strain RNR3, stronger effect = lower value 0.153 | locus YIL073C, strain SPO22, stronger effect = lower value 0.198 | locus YJL092W, strain hpr5, stronger effect = lower value 0.882 | locus YJL095W, strain BCK1 (second series), stronger effect = lower value 0.489 | locus YJL129C, strain trk1, stronger effect = lower value 0.829 | locus YJL134W, strain LCB3, stronger effect = lower value 0.825 | locus YJL154C, strain vps35, stronger effect = lower value 0.886 | locus YJL164C, strain tpk1, stronger effect = lower value 0.489 | locus YJL166W, strain qcr8, stronger effect = lower value 0.485 | locus YJL187C, strain SWE1 (second series), stronger effect = lower value 0.13 | locus YJL187C, strain SWE1, stronger effect = lower value 0.604 | locus YJR043C, strain POL32, stronger effect = lower value 0.244
